# Source: PubChem BioAssay (Tox21)
# Several values for one entry are separate records, joined by “and”; a condition that tells them apart may be missing. Equal entries are not always repeated. Inconclusive results are not listed. Some compounds were tested as several samples or in several runs, with calls that do not always agree. Activity calls are given as the source filed them. Calls come from the whole dose curve; as a rule, active = well fitted curve in the direction sought with a large enough effect in the repeat runs; inconclusive = weak or mixed curves; inactive = no such curve, though single readings can be large; an effect the other way counts as inactive or inconclusive.
# Assay: qHTS assay to identify small molecule antagonists of the glucocorticoid receptor (GR) signaling pathway - cell viability counter screen (AID 720693); note: nearly all actives have a fitted effect of over 55% in size
# Settings: GR-bla HeLa viability, CellTiter-Glo luminescence, 18 h, with 5 nM dexamethasone present; series mostly up to 58.5 µM; viability change, negative = cytotoxic: at the top concentration
# % is set by controls: 0 for no effect and ±100 for the full control effect.
row,Compound,"viability change, negative = cytotoxic"
1,Cc1ccccc1N=Nc1ccc(N=Nc2c(O)ccc3ccccc23)c(C)c1,-1.12% (inactive)
2,C=C(C)C(=O)OCCOc1ccccc1,7.13% (inactive)
3,c1ccc(-c2nc[nH]c2-c2ccccc2)cc1,-10.9% (inactive)
4,CCC(=O)OC(C)(C)C1CC=C(C)CC1 (configuration not stated),-10.9% (inactive)
5,CCN(CC)C(C)CN1c2ccccc2Sc2ccccc21 (configuration not stated),10.4% [at 27 µM] (inactive)
6,CN(C)CC[C@@H](c1ccc(Br)cc1)c1ccccn1,6.96% (inactive)
7,CCCCCOC(=O)c1ccc(O)cc1,-19% [at 78.9 µM] (inactive)
8,COc1ccc([C@@H]2Sc3ccccc3N(CCN(C)C)C(=O)[C@@H]2OC(C)=O)cc1,-8.92% (inactive)
9,CCCCCOC(=O)COc1cc(N2C(=O)C3=C(CCCC3)C2=O)c(F)cc1Cl,5.84% (inactive)
10,CC(C)(C)c1ccc(S)cc1,-3.56% (inactive)
11,CCOc1ccc(NC(=O)CC(C)=O)cc1,2.43% (inactive)
12,N#Cc1cc2ccccc2c2ccccc12,0.573% [at 78.9 µM] (inactive)
13,Oc1ccc(Sc2ccc(O)cc2)cc1,0.0289% (inactive)
14,CCCCOc1ccc(CC(=O)NO)cc1,-1.2% [at 27 µM] (inactive)
15,CC(C)CCCC(C)CCO (configuration not stated),3.31% (inactive)
16,C=CC[N+]1([C@H]2C[C@H]3[C@@H]4CC[C@H]5C[C@H](OC(C)=O)[C@@H](N6CCCCC6)C[C@]5(C)[C@H]4CC[C@]3(C)[C@H]2OC(=O)CC)CCCCC1,1.88% (inactive)
17,C[C@@H](C1=C(CCN(C)C)Cc2ccccc21)c1ccccn1,8.13% (inactive)
18,O=C1[C@H](CC[C@H](O)c2ccc(F)cc2)[C@@H](c2ccc(O)cc2)N1c1ccc(F)cc1,0.491% (inactive)
19,CN(C(=O)CCCOc1ccc2[nH]c(=O)ccc2c1)C1CCCCC1,1.33% (inactive)
20,CC(C)(C)C(=O)OCOP(=O)(COCCn1cnc2c(N)ncnc21)OCOC(=O)C(C)(C)C,-1.91% (inactive)

# Assay: qHTS assay for identifying genotoxic compounds that show differential cytotoxicity against isogenic chicken DT40 cell lines with known DNA damage response pathways - wild type cell line (AID 743012); note: nearly all actives have a fitted effect of over 60% in size; note: potency is the fitted concentration of half-maximal effect
# Settings: DT40 wild type chicken cells viability, CellTiter-Glo, 40 h; series mostly up to 68.4 µM; activity change, negative = cytotoxicity: at the top concentration
# Procedure, shortened: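 Parental DNA repair-proficient DT40 cells, 300 per well, were pre-incubated ~0.5 h at 37 C/5% CO2, pin-dosed with compounds in DMSO, then incubated 40 h. Viability was read as CellTiter-Glo luminescence after 30 min at room temperature.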
Compound,"activity change, negative = cytotoxicity",Potency
CC(C)CCCCCCOC(=O)c1ccc(C(=O)OCCCCCCC(C)C)c(C(=O)OCCCCCCC(C)C)c1,15% (inactive),
O=C(O)Cc1cc(I)c(Oc2ccc(O)c(I)c2)c(I)c1,,inactive
CC[C@]12CCCN3CCc4c(n(c5ccccc45)C(=O)C1)[C@@H]32,,4.52 µM (active)
Cc1nc2ccccc2n1Cc1ccc(Cl)cc1,,2.11 µM (active)
O=C(c1ccccc1)c1ccc2n1CCC2C(=O)O (configuration not stated),,inactive
CC(Cc1cccc(C(F)(F)F)c1)NCCOC(=O)c1ccccc1 (configuration not stated),,18.8 µM (active)
Oc1ccc(O)c2c(O)cccc12,-14.6% (inactive),
COc1ccc(C(C)=O)cc1,1.76% [at 95 µM] (inactive),
O=C(c1ccc(O)cc1)c1ccc(O)cc1,-2.87% (inactive),
C[Si](C)O[Si](C)(C)O[Si](C)(C)O[Si](C)C,-0.994% (inactive),
CCCCOC(O)CC (configuration not stated),5.15% (inactive),
O=C(CCN1CCN2CCCC2C1)N1c2ccccc2Sc2ccc(Cl)cc21 (configuration not stated),,10.6 µM (active)
O=C1CCCCCO1,0.813% [at 95 µM] (inactive),
Cc1ncsc1CCO,18.6% (inactive),
CN1CCC(=C2c3ccccc3C=Cc3ccccc32)CC1,,7.5 µM (active)
C=CC(=O)OCC(C)OCC(C)OCC(C)OC(=O)C=C (configuration not stated),,15.4 µM (active)
c1ccc(CNCc2ccccc2)cc1,,54.5 µM (active)
C=CC(C)(CCC=C(C)C)OC(=O)c1ccccc1 (configuration not stated),-8.68% (inactive),

# Assay: qHTS assay for identifying genotoxic compounds that show differential cytotoxicity against isogenic chicken DT40 cell lines with known DNA damage response pathways - Rev3 mutant cell line (AID 743014); note: nearly all actives have a fitted effect of over 55% in size; note: potency is the fitted concentration of half-maximal effect
# Settings: chicken DT40 Rev3-/- viability, CellTiter-Glo, 40 h; series mostly up to 68.4 µM; activity, negative = cytotoxicity: at the top concentration
Compound,"activity, negative = cytotoxicity",Potency
Cc1ccccc1N=Nc1ccc(N=Nc2c(O)ccc3ccccc23)c(C)c1,-10.9% (inactive),
CCC(=O)OC(C)(C)C1CC=C(C)CC1 (configuration not stated),,48.6 µM (active)
CC(C)CCCCCCOC(=O)c1ccc(C(=O)OCCCCCCC(C)C)c(C(=O)OCCCCCCC(C)C)c1,0.197% (inactive),
O=C(O)Cc1cc(I)c(Oc2ccc(O)c(I)c2)c(I)c1,-5.91% (inactive),
CCN(CC)C(C)CN1c2ccccc2Sc2ccccc21 (configuration not stated),-15.9% [at 31.4 µM] (inactive),
CC[C@]12CCCN3CCc4c(n(c5ccccc45)C(=O)C1)[C@@H]32,,4.52 µM (active)
Cc1nc2ccccc2n1Cc1ccc(Cl)cc1,,5.31 µM (active)
O=C(c1ccccc1)c1ccc2n1CCC2C(=O)O (configuration not stated),,inactive
CC(Cc1cccc(C(F)(F)F)c1)NCCOC(=O)c1ccccc1 (configuration not stated),,23.7 µM (active)
Oc1ccc(O)c2c(O)cccc12,-1.27% (inactive),
CCCCCOC(=O)COc1cc(N2C(=O)C3=C(CCCC3)C2=O)c(F)cc1Cl,-21.6% (inactive),
COc1ccc(C(C)=O)cc1,-8.22% [at 95 µM] (inactive),
O=C(c1ccc(O)cc1)c1ccc(O)cc1,5.16% (inactive),
C[Si](C)O[Si](C)(C)O[Si](C)(C)O[Si](C)C,6.02% (inactive),
CCCCOc1ccc(CC(=O)NO)cc1,,12.7 µM (active)
CCCCOC(O)CC (configuration not stated),-14.2% (inactive),
O=C(CCN1CCN2CCCC2C1)N1c2ccccc2Sc2ccc(Cl)cc21 (configuration not stated),,11.9 µM (active)
O=C1CCCCCO1,10.3% [at 95 µM] (inactive),
Cc1ncsc1CCO,-9.41% (inactive),
CN1CCC(=C2c3ccccc3C=Cc3ccccc32)CC1,,10.6 µM (active)
C=CC(=O)OCC(C)OCC(C)OCC(C)OC(=O)C=C (configuration not stated),,19.3 µM (active)
CN(C(=O)CCCOc1ccc2[nH]c(=O)ccc2c1)C1CCCCC1,-8.58% (inactive),
c1ccc(CNCc2ccccc2)cc1,,30.6 µM (active)
C=CC(C)(CCC=C(C)C)OC(=O)c1ccccc1 (configuration not stated),,24.3 µM (active)

# Assay: qHTS assay for identifying genotoxic compounds that show differential cytotoxicity against isogenic chicken DT40 cell lines with known DNA damage response pathways - Rad54/Ku70 mutant cell line (AID 743015); note: nearly all actives have a fitted effect of over 60% in size; note: potency is the fitted concentration of half-maximal effect
# Settings: DT40 Rad54/Ku70 mutant viability, CellTiter-Glo, 40 h; series mostly up to 66.8 µM; activity change, negative = cytotoxicity: at the top concentration
Compound,"activity change, negative = cytotoxicity",Potency
CC(C)CCCCCCOC(=O)c1ccc(C(=O)OCCCCCCC(C)C)c(C(=O)OCCCCCCC(C)C)c1,5.32% (inactive),
O=C(O)Cc1cc(I)c(Oc2ccc(O)c(I)c2)c(I)c1,,inactive and 54.5 µM (active)
CC[C@]12CCCN3CCc4c(n(c5ccccc45)C(=O)C1)[C@@H]32,,7.17 µM (active)
Cc1nc2ccccc2n1Cc1ccc(Cl)cc1,,4.22 µM (active)
O=C(c1ccccc1)c1ccc2n1CCC2C(=O)O (configuration not stated),,inactive
CC(Cc1cccc(C(F)(F)F)c1)NCCOC(=O)c1ccccc1 (configuration not stated),,26.6 µM (active)
CCCCCOC(=O)c1ccc(O)cc1,,61.9 µM (active)
Oc1ccc(O)c2c(O)cccc12,-5.55% (inactive),
COc1ccc(C(C)=O)cc1,16.2% [at 95.1 µM] (inactive),
O=C(c1ccc(O)cc1)c1ccc(O)cc1,-0.977% (inactive),
N#Cc1cc2ccccc2c2ccccc12,-12.5% [at 95.1 µM] (inactive),
C[Si](C)O[Si](C)(C)O[Si](C)(C)O[Si](C)C,1.03% (inactive),
CCCCOC(O)CC (configuration not stated),0.502% (inactive),
O=C(CCN1CCN2CCCC2C1)N1c2ccccc2Sc2ccc(Cl)cc21 (configuration not stated),,23.7 µM (active)
O=C1CCCCCO1,2.44% [at 95.1 µM] (inactive),
Cc1ncsc1CCO,6.25% (inactive),
CN1CCC(=C2c3ccccc3C=Cc3ccccc32)CC1,,13.3 µM (active)
C=CC(=O)OCC(C)OCC(C)OCC(C)OC(=O)C=C (configuration not stated),,17.2 µM (active)
c1ccc(CNCc2ccccc2)cc1,,43.3 µM (active)
C=CC(C)(CCC=C(C)C)OC(=O)c1ccccc1 (configuration not stated),,27.3 µM (active)
